Pf growth 96h: inhibits malaria parasite growth, 96 h | P. falciparum luciferase reporter growth, 96 h | Potency, µM (doses to about 28.7 µM), without a hit: at the top dose activity change, negative = inhibition, hits mostly inhibitors | 6.9% of 320,000 active | AID 504834; also: potency is read from the fitted curve at half-maximal effect; % is scaled to controls: 0 for no effect and ±100 for the full control effect
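Cell-based qHTS: luciferase-tagged P. falciparum in erythrocytes (2% hematocrit, 0.05% parasitemia final) incubated with compounds for 96 hours, 37 C, 5% CO2; luciferase detection reagent then added and luminescence measured.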
Shiga toxin inh: blocks Shiga toxin action in Vero cells | Vero cells, Shiga toxin protein synthesis inhibition reporter | inhibition, % at 38.7 µM | 9.2% of 290,000 active; in the data active = inhibition mostly above about 28%, no sharp cut-off; inactive = mostly below about 43%; also: 0% is about no effect
Pf growth 48h: P. falciparum growth inhibition at 48 hours (one generation). P. falciparum luciferase growth in erythrocytes, 48 h. Potency, µM (top dose mostly 28.7 µM), without a hit: top-dose activity change, negative = inhibition, usual class: inhibitors. 5.9% of 310,000 active; also: potency is read from the fitted curve at half-maximal effect; % is scaled to controls: 0 for no effect and ±100 for the full control effect
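Read-out is firefly luciferase luminescence from an integrated reporter in P. falciparum, so falling signal marks reduced parasite growth. Infected erythrocytes were at 2% hematocrit and 0.1% parasitemia (final) in Albumax-supplemented RPMI 1640.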
CHX counter: counter-screen hit for Shiga toxin inhibitors, cycloheximide. cell reporter, cycloheximide protein synthesis inhibition counterscreen. 12% of 300,000 active. AID 2314. max response, %; in the data active = max response mostly above about 13%, no sharp cut-off; inactive = mostly below about 14%; also: read at 38.3 µM for the half of the compounds with a filed dose; 0% is about no effect
HCMV inh: human cytomegalovirus inhibition; HFF cells, HCMV-luciferase reporter, 72 h; active compounds read low; 4.5% of 410,000 active; AID 1259415; activity change, negative = inhibition, % at 57.5 µM; in the data active = activity change below about -60%; inconclusive = no clear call, values can overlap the other calls; inactive = above about -39%; also: % is scaled to controls: 0 for no effect and ±100 for the full control effect
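Luciferase read-out from HCMV-luciferase-infected HFFs (MOI 1 PFU/cell) 72 h post infection at 37C; compounds added after 16 h cell attachment; activity normalized between buffer-only basal and Salinomycin (10uM) inhibitor controls.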
* marks the source's active call; other numbers are inactive results; i = inactive; ? = inconclusive; / = no result shown; + = active, no number; [ ] = dose if it differs, or a comment. In the library only some 20% were active in any assay of this set; here they are far more common. Unless noted, calls follow the shape of the dose curve; as a rule, active = well fitted inhibition curve with a large enough effect; inconclusive = small, poorly fitted or top-dose-only effect, or another doubt; inactive = no such curve, though single readings can be large or run the other way.

SMILES | Pf growth 96h | Shiga toxin inh | Pf growth 48h | CHX counter | HCMV inh
CCCC(=O)Nc1nnc(-c2ccco2)s1 | 13.1µM* | 57.7* | 54.7% | 39.6* | 21.0
c1cncc(CNc2cccc(-c3nc4ccccc4[nH]3)c2)c1 | 53.7% | + | 117.9% | 54.1* | -17.6
O=C(CCCn1c(=O)[nH]c2cc(Cl)ccc2c1=O)NCCCN1CCCC1=O | 4.6% | -8.5 | / | 11.7 | 37.3
CC(=O)C[C@@H]1OC[C@H](Cc2ccccc2)N1S(=O)(=O)c1ccc(C)cc1 | / | / | / | / | 13.3
COc1ccccc1C(=O)N/N=C(\C)CC(=O)Nc1ccccc1NC(C)=O | 24.9% | / | 4.1% | 19.4* | 54.8
O=C1OC(c2ccc(Br)cc2)=N/C1=C\N1CCCCC1 | ? | 65.6* | 106.5% | 22.6* | 38.5
Cc1cc2oc(C(=O)N(Cc3ccco3)Cc3ccccc3Cl)c(C)c2cc1C | / | / | / | / | -13.3
CC(Cc1ccccc1)N1C(=O)c2cccc([N+](=O)[O-])c2C1=O (stereo not drawn) | 2.4% | -0.3 | -2.7% | 7.0 | 0.2
CCOc1cc(/C=C/c2cccc[n+]2C)ccc1OCC(=O)Nc1ccc(C)cc1 | 5.22µM* | 3.5 | 0.928µM* | -5.9 | -95.3*
CCN(CC)CCN(Cc1cc2cc(C)ccc2[nH]c1=O)C(=S)Nc1ccccc1 | 34.2% | -3.7 | ? | -4.1 | -68.6*
O=C(OCC(=O)C12CC3CC(CC(C3)C1)C2)c1cccnc1Cl | 58.7% | 29.3 | 18.7% | 20.1* | -34.2
Cc1ccc(C(=O)Nc2ccc(C(=O)N/N=C/c3cccnc3)cc2)cc1 | ? | 31.2 | 6.8% | 10.8 | 36.5
CC(C)(C)n1nnnc1C(c1ccc(C(F)(F)F)cc1)N(Cc1ccc(F)cc1)Cc1ccco1 (stereo not drawn) | -18.4% | + | 1.85µM* | 13.0* | 66.6
COc1ccc(NC(=O)C(NC(=O)Cc2cccs2)c2ccc(C)cc2)cc1 (stereo not drawn) | 21.3% | -6.9 | 0.0% | 0.0 | -2.2
O=S(=O)(NCCCN1CCOCC1)c1ccc2c(c1)OCCO2 | 10.4µM* | -15.7 | 17.8% | -2.6 | -40.0
O=C(N/N=C/c1ccc(N2CCOCC2)cc1)c1ccccn1 | 126.1% | 51.4* | 121.2% | 26.9* | 87.6
O=C(CNC(=O)OCc1ccccc1)NCC(=O)N1CCCC1C(=O)OCc1ccccc1 (stereo not drawn) | -14.0% | 29.5 | 15.7% | 8.2 | -37.2
CCC(=O)N1CCc2cc(S(=O)(=O)CCC(=O)Nc3ccc(Cl)c(C(F)(F)F)c3)ccc21 | / | / | / | / | -91.2*
CC(=O)c1ccc(OCC(=O)N2CCN(S(=O)(=O)c3ccc(Br)s3)CC2)cc1 | ? | / | ? | / | -26.8
CC(C)Oc1ccc(S(=O)(=O)N2CCOCC2)cc1NC(=O)C1=COCCO1 | 11.7µM* | / | ? | / | -14.6
Cc1cccc(C)c1Nc1nnc(SCc2cn3cccc(C)c3n2)s1 | 10.4µM* | -28.7 | ? | -1.4 | -69.8*
COc1ccc(NC(=O)c2noc3c2CCC3)cc1 | / | 65.3* | -15.7% | 34.8* | 53.4
Cc1ccc(-c2cc(C(=O)N3CCOCC3)no2)cc1 | 26.6% | 29.5 | 27.0% | 12.0 | -61.4*
COc1cc(-c2noc(CCC(=O)NC3CCCCC3)n2)cc(OC)c1OC | 192.9% | 1.2 | ? | -4.9 | 9.6
Cn1c(=O)c2c(nc(NC3CCCCC3)n2CC(O)COc2ccccc2)n(C)c1=O (stereo not drawn) | 14.4% | -16.4 | 10.4µM* | -3.3 | 11.9
SMILES | Pf growth 96h | Shiga toxin inh | Pf growth 48h | CHX counter | HCMV inh
COc1cc(Cl)c(C)cc1NC(=O)Cn1ncc2c(=O)oc3ccccc3c21 | / | / | / | / | 3.4
CCOC(=O)c1c(NC(=O)CSc2ncnc3[nH]ncc23)sc2c1CCC(C)C2 (stereo not drawn) | ? | -4.6 | ? | -3.0 | -23.6
CC(=O)Nc1ccc2cc3ccc(NC(C)=O)cc3nc2c1 | ? | 30.3 | ? | 21.0* | -98.3*
Cc1cc(C)c2c(CC(=O)Nc3nccs3)coc2c1 | ? | 10.9 | 39.4% | 20.1* | -23.4
CC(c1ccccc1)N1C(=O)OC(C)(C)C1(C)O (stereo not drawn) | 15.0% | / | 77.4% | / | -34.9
O=C(NCCc1ccccc1)c1ccc(CS(=O)Cc2cccc(Cl)c2)o1 (stereo not drawn) | -21.5% | 4.6 | -0.9% | -1.3 | 4.0
CCN(C(=O)Cn1cc(C(=O)C(=O)N2CCOCC2)c2ccccc21)c1ccccc1 | -0.7% | -10.7 | 14.4% | -4.5 | -30.8
Cc1ccccc1NC(=O)C(C)OC(=O)C1CC(=O)N(Cc2ccco2)C1 (stereo not drawn) | -17.8% | / | ? | / | -102.1*
COc1ccc(/C(O)=C2/C(=O)C(=O)N(c3ccccn3)C2c2ccc(C(C)C)cc2)cc1 (stereo not drawn) | 6.5% | 8.1 | 32.1% | 9.8 | 88.5
Cc1ccccc1Nc1nc(N)nc(COC(=O)c2cccc(S(=O)(=O)N(C)C)c2)n1 | ? | -4.1 | -22.4% | -2.5 | -6.5
CCCCn1c(N)c(N(CCC(C)C)C(=O)c2ccc([N+](=O)[O-])s2)c(=O)[nH]c1=O | ? | / | 9.28µM* | / | ?
Cc1cc(=O)[nH]c(SCC(=O)Nc2nc(-c3ccccc3)c(-c3ccccc3)o2)n1 | 81.0% | 14.6 | 12.3% | 16.1* | 16.9
NC(=O)C1CC(=O)N(c2ccc(OCc3ccccc3Cl)cc2)C1 (stereo not drawn) | ? | 24.5* | 40.6% | 22.8* | 20.7
CCN1C(=O)[C@H]2[C@@H](c3ccc(-c4ccc(OC)cc4)c(OC)c3)N[C@@](CC(C)C)(C(=O)OC)[C@H]2C1=O | / | / | / | / | 22.9
CCOC(=O)C1CCN(C(=O)Nc2ccc3nc(-c4ccco4)c(-c4ccco4)nc3c2)CC1 | ? | 38.8 | 10.4µM* | -1.6 | /
COc1ccc(OC)c(-c2cc(C(=O)Nc3c(C)nn(Cc4ccc(Cl)cc4)c3C)no2)c1 | -20.1% | 41.3 | ? | -1.0 | -13.3
O=c1oc2ccccc2cc1-c1ccc(O)cc1 | ? | 68.9* | 67.9% | 118.0* | 69.6
Cc1cc(NC(=O)C2Oc3ccccc3OC2C)no1 (stereo not drawn) | 13.4% | 9.4 | ? | 7.6 | 43.8
O=C(NNC(=O)c1cc(Cl)ccc1O)c1cccs1 | ? | 49.3* | 63.5% | 28.6* | 18.5
COc1cccc(NC(=O)Nc2ccccc2SC)c1 | 3.5% | 84.0* | 30.2% | 37.2* | -28.9
COc1ccccc1Nc1nn2c(=O)c3ccc(C(=O)NCc4ccc(F)cc4)cc3nc2s1 | / | / | / | / | -90.2*
CCN(CC)S(=O)(=O)c1ccc2c(c1)N(CC(=O)Nc1ccc(F)cc1)C(=O)CO2 | / | / | / | / | -39.5
COC(=O)c1cc(C#N)c(NCc2ccc(Cl)cc2Cl)nc1C | 38.2% | -9.2 | 5.8% | -4.1 | 7.6
CN1/C(=C\C(=O)Nc2cccnc2)c2ccccc2CC1(C)C | 5.86µM* | 1.3 | ? | -3.4 | -27.4
O=C(C[C@@H]1CC[C@@H]2[C@H](COC[C@H](O)CN2C(=O)Nc2ccc(F)cc2)O1)NCCc1ccncc1 | / | / | / | / | 8.9
COc1cccc(/C=N/N2CCN(c3ccncc3S(=O)(=O)N3CCCCC3)CC2)c1 | ? | -8.6 | ? | -0.6 | -9.0
Cc1oc(-c2ccc3c(c2)OCCO3)cc1C(=O)NCC(=O)O | 0.9% | -9.7 | ? | -3.4 | -12.6
CCN1C(=O)[C@H]2[C@@H](c3ccc(-c4ccc5c(c4)OCO5)c(OC)c3)N[C@@](Cc3ccccc3)(C(=O)OC)[C@H]2C1=O | ? | / | 1.17µM* | / | 33.6
CN1CC(=O)NC1=NC(=O)C12CC3CC(CC(C3)C1)C2 | 11.7µM* | -8.6 | ? | -2.2 | -35.7
CC1(CCc2ccc(O)cc2)NC(=O)NC1=O (stereo not drawn) | 0.0% | 3.9 | / | -4.7 | 26.8
